In assay [1] the target is Sin3 histone deacetylase corepressor complex component SDS3 (UniProt Q9H7L9). The assay is described as follows: cross-link between two proteins; cross-linking mass spectrometry; other.
The target of assay [2] is Splicing factor 3A subunit 1 (UniProt Q15459). Described as above.
Assay [3] has as its target Transcription factor JunD (UniProt P17535). Described as above.
Assay [4] has as its target Transcription initiation factor TFIID subunit 12 (UniProt Q16514). The description is as above.
For assay [5], the target named is Transcription initiation factor TFIID subunit 3 (UniProt Q5VWG9). The assay is described as above.
For assay [6], the target named is Transcription initiation factor TFIID subunit 9 (UniProt Q16594). Described as above.
Assay [7] concerns the target Transcription initiation factor TFIID subunit 9B (UniProt Q9HBM6). The description is as above.
For assay [8], the target named is Apoptotic chromatin condensation inducer in the nucleus (UniProt Q9UKV3). The assay is described as follows: cross-linking mass spectrometry; other.
Assay [9] deals with Protein lin-54 homolog (UniProt Q6MZP7). The assay is described as follows: cross-linking mass spectrometry; other.
The target of another assay is Protein lin-9 homolog (UniProt Q5TKA1). The assay is described as follows: cross-linking mass spectrometry; other.
For another assay, the target named is THO complex subunit 1 (UniProt Q96FV9). Briefly: cross-linking mass spectrometry; other.
Assay [10] deals with ATP-dependent chromatin remodeler CHD4 (UniProt Q14839). The assay is described as follows: other; cross-linking mass spectrometry; other.
The target in assay [11] is Metastasis-associated protein MTA1 (UniProt Q13330). Briefly: other; cross-linking mass spectrometry; other.
Assay [12] has as its target Transcriptional repressor p66-alpha (UniProt Q86YP4). Briefly: other; cross-linking mass spectrometry; other.
A further assay has as its target DNA topoisomerase 2-beta (UniProt Q02880). The assay is described as follows: other; cross-linking mass spectrometry; other.
Assay [13] concerns the target Heterogeneous nuclear ribonucleoprotein A/B (UniProt Q99729). Briefly: other; cross-linking mass spectrometry; other.
In assay [14] the target is Heterogeneous nuclear ribonucleoprotein Q (UniProt O60506). Briefly: other; cross-linking mass spectrometry; other.
The next assay deals with Histone H1.2 (UniProt P16403). Briefly: other; cross-linking mass spectrometry; other.
Assay [15] concerns the target Mediator of RNA polymerase II transcription subunit 17 (UniProt Q9NVC6). Briefly: other; cross-linking mass spectrometry; other.
Assay [16] deals with Methyl-CpG-binding domain protein 2 (UniProt Q9UBB5). Briefly: other; cross-linking mass spectrometry; other.
Assay [17] has as its target Methylcrotonoyl-CoA carboxylase beta chain, mitochondrial (UniProt Q9HCC0). The assay is described as follows: other; cross-linking mass spectrometry; other.
Assay [18] deals with Probable ATP-dependent RNA helicase DDX23 (UniProt Q9BUQ8). Briefly: other; cross-linking mass spectrometry; other.
In assay [19] the target is Protein lin-54 homolog (UniProt Q6MZP7). Briefly: other; cross-linking mass spectrometry; other.
In the next assay the target is RNA-binding protein EWS (UniProt Q01844). Briefly: other; cross-linking mass spectrometry; other.
The target of assay [20] is Scaffold attachment factor B1 (UniProt Q15424). Briefly: other; cross-linking mass spectrometry; other.
Assay [21] concerns the target Serine/arginine-rich splicing factor 1 (UniProt Q07955). The assay is described as follows: other; cross-linking mass spectrometry; other.
The next assay has as its target Spindlin-1 (UniProt Q9Y657). The assay is described as follows: other; cross-linking mass spectrometry; other.
In another assay the target is THO complex subunit 2 (UniProt Q8NI27). The assay is described as follows: other; cross-linking mass spectrometry; other.
The target of a further assay is THO complex subunit 7 (UniProt Q6I9Y2). Briefly: other; cross-linking mass spectrometry; other.
Assay [22] addresses Torsin-1A-interacting protein 1 (UniProt Q5JTV8). Briefly: other; cross-linking mass spectrometry; other.
In assay [23] the target is Transcription initiation factor TFIID subunit 12 (UniProt Q16514). Briefly: other; cross-linking mass spectrometry; other.
Assay [24] has as its target Transcription initiation factor TFIID subunit 9B (UniProt Q9HBM6). Briefly: other; cross-linking mass spectrometry; other.
The target in assay [25] is Trifunctional enzyme subunit beta, mitochondrial (UniProt P55084). The assay is described as follows: other; co-fractionation; cross-linking mass spectrometry; other.

Sequence of Transcription initiation factor TFIID subunit 9B (Q9HBM6 whole entry): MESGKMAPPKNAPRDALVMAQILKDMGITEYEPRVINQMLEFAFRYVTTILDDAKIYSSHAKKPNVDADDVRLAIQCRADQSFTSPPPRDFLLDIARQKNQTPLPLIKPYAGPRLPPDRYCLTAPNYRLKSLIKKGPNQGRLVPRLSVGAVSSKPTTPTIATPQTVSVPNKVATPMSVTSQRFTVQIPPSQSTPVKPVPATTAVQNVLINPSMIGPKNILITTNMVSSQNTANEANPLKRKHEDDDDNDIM
Sequence of Transcription initiation factor TFIID subunit 10, Q12962 (Q12962 whole entry): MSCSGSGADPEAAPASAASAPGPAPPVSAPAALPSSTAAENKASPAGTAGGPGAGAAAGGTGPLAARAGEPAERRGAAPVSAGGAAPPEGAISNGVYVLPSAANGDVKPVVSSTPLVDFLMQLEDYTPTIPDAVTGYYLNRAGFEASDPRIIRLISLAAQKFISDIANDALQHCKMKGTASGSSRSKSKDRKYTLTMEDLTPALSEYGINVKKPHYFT
Sequence of Transcriptional repressor p66-alpha (Q86YP4 whole entry): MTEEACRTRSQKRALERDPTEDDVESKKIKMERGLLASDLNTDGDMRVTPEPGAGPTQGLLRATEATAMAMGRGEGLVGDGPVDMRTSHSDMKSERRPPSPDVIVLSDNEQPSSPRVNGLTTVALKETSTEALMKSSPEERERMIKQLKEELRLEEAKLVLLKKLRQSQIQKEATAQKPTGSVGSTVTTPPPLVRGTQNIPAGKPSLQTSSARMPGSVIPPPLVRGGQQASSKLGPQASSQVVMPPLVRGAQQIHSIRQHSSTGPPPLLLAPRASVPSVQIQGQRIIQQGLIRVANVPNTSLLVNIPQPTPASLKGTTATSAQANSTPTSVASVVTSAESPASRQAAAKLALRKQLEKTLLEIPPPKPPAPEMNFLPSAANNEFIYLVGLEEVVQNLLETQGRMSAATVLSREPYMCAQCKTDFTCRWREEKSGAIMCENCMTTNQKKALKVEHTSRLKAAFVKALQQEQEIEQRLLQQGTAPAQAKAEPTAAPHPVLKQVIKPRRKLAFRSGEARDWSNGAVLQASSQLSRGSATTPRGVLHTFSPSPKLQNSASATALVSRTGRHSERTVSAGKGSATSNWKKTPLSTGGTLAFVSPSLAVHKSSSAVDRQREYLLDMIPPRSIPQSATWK
Sequence of Transcription initiation factor TFIID subunit 9 (Q16594 whole entry): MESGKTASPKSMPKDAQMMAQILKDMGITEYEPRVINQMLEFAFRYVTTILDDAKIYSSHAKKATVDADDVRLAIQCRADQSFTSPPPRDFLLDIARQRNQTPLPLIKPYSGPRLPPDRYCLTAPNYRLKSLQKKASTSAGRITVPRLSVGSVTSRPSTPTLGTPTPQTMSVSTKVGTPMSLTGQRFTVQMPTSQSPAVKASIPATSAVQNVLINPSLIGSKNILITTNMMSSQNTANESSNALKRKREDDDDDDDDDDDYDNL
Sequence of Transcription initiation factor TFIID subunit 12 (Q16514 whole entry): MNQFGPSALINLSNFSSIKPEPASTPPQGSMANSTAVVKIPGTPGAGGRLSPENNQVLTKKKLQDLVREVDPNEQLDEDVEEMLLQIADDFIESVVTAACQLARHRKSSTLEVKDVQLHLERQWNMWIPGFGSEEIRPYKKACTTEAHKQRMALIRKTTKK
Sequence of Protein lin-54 homolog (Q6MZP7 whole entry): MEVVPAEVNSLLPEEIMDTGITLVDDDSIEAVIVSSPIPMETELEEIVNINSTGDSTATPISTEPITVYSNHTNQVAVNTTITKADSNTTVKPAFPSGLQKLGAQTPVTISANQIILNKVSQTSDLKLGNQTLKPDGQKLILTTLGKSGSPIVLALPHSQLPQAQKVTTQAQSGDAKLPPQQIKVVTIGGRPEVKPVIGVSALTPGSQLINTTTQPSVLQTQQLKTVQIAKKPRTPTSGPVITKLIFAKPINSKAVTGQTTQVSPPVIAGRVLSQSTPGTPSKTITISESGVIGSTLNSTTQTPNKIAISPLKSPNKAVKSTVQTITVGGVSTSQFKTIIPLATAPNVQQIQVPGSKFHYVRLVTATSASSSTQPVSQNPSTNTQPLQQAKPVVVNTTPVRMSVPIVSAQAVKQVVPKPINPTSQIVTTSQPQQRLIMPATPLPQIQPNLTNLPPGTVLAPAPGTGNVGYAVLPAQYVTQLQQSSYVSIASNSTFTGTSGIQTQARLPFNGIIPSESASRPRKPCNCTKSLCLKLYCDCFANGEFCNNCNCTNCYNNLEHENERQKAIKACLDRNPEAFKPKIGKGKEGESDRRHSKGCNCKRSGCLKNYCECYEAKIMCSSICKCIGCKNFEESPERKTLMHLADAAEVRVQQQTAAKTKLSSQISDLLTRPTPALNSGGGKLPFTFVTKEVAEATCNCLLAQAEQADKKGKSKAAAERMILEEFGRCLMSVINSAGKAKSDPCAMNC
Sequence of Mediator of RNA polymerase II transcription subunit 17 (Q9NVC6 whole entry, the tested form may be a part): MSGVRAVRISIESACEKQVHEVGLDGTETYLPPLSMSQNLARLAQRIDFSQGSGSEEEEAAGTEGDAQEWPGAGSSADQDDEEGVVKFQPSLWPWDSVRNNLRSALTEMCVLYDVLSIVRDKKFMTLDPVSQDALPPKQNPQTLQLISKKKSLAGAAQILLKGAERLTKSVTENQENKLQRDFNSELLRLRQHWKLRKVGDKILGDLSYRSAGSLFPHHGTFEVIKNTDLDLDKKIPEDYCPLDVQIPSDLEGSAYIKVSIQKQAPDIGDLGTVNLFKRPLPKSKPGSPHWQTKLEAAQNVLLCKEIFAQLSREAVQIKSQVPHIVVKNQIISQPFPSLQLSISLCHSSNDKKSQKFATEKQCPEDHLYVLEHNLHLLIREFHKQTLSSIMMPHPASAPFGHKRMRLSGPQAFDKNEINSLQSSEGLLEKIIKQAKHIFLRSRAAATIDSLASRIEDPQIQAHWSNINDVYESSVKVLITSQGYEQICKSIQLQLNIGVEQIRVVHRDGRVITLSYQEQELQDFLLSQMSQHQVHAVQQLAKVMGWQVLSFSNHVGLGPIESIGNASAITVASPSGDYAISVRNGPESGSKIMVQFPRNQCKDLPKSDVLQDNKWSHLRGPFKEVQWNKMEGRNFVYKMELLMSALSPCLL
Sequence of Methyl-CpG-binding domain protein 2 (Q9UBB5 whole entry, the tested form may be a part): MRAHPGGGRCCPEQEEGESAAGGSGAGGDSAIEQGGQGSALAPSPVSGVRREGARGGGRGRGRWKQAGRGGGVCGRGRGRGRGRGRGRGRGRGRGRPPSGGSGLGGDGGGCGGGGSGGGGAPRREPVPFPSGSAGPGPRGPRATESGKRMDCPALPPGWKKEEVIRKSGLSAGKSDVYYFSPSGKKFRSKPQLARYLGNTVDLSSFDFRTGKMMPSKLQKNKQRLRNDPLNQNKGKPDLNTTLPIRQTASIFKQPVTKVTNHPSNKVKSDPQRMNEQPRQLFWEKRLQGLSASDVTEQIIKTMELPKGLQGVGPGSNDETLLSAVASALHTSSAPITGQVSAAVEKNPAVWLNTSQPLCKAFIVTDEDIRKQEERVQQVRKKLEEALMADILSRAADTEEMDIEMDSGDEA
Sequence of Probable ATP-dependent RNA helicase DDX23 (Q9BUQ8 whole entry): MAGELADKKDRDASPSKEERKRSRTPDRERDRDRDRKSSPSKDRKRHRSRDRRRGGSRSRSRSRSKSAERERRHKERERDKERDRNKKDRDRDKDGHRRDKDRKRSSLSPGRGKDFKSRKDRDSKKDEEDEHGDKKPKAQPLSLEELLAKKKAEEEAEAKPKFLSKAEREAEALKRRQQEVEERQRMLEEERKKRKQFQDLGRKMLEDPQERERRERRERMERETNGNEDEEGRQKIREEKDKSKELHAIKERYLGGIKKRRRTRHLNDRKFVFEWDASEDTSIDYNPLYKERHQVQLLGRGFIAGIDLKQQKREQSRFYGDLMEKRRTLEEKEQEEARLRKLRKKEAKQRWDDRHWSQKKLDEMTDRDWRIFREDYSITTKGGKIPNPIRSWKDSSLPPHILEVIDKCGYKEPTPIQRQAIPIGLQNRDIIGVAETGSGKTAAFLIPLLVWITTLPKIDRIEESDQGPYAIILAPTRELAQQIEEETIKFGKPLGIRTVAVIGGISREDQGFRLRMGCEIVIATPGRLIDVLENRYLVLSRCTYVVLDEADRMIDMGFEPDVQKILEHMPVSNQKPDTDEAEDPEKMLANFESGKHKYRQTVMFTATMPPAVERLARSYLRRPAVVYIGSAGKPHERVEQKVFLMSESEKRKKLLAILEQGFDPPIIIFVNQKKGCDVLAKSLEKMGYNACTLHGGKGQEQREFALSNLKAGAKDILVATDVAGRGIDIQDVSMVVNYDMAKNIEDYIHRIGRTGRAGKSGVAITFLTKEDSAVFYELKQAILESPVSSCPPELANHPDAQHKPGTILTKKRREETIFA
Sequence of Heterogeneous nuclear ribonucleoprotein U, Q00839 (Q00839 whole entry): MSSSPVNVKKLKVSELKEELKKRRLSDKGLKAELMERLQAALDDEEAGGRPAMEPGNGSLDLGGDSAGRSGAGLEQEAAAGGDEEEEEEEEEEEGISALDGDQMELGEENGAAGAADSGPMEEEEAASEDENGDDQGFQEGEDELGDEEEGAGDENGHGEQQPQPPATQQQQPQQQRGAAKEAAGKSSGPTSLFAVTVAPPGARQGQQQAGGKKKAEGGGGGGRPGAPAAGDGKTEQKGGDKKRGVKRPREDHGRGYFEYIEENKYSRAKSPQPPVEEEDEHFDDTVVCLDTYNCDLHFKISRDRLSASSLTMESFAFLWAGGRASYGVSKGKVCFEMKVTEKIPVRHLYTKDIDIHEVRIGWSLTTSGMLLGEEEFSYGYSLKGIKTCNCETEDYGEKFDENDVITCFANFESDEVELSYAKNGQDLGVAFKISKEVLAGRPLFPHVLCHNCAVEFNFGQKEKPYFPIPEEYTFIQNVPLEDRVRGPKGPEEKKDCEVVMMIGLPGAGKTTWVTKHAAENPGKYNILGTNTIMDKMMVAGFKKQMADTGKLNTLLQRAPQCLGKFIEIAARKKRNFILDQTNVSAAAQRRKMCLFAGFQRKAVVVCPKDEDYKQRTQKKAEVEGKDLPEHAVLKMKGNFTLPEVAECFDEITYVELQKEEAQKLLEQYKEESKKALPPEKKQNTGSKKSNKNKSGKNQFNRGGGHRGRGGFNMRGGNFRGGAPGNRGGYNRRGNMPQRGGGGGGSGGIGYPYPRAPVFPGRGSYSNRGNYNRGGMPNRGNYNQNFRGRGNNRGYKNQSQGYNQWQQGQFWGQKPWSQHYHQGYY

“Paired amphipathic helix protein Sin3a, Q96ST3”: in assay [1], the “listed as a hit” value is reported as “yes”.
For Splicing factor 3B subunit 2, Q13435, the “listed as a hit” value in [2] was “yes”.
For the substance “Cyclic AMP-dependent transcription factor ATF-2, P15336”, in [3], the “listed as a hit” value was “yes”.
Consider “Transcription initiation factor TFIID subunit 10, Q12962”, for which the “listed as a hit” value in assay [4], in assay [5] and in assay [6] was “yes” each time.
With “Transcription initiation factor TFIID subunit 12, Q16514”, the “listed as a hit” value in assay [6] and in assay [7] was “yes” each time.
For the substance “Histone deacetylase complex subunit SAP18, O00422”, in [8], the “listed as a hit” value is “yes”.
As to Protein lin-52 homolog, Q52LA3, the “listed as a hit” value with Protein lin-54 homolog [9] and with Protein lin-9 homolog was “yes” throughout.
Consider THO complex subunit 2, Q8NI27, for which the “listed as a hit” value with THO complex subunit 1 is “yes”.
Regarding “Metastasis-associated protein MTA2, O94776”, the “listed as a hit” value in assay [10], in assay [11] and in assay [12] was “yes” each time.
Turning to DNA topoisomerase 2-alpha, P11388, the “listed as a hit” value with DNA topoisomerase 2-beta is reported as “yes”.
For the substance “Heterogeneous nuclear ribonucleoprotein U, Q00839”, the “listed as a hit” value in assay [13] is on record as “yes”.
For the substance “Heterogeneous nuclear ribonucleoprotein R, O43390”, the “listed as a hit” value in assay [14] is reported as “yes”.
Consider Histone H1.3, P16402, for which, in the assay with Histone H1.2, the “listed as a hit” value is given as “yes”.
Take “Mediator of RNA polymerase II transcription subunit 6, O75586”: the “listed as a hit” value in [15] is “yes”.
As for “Transcriptional repressor p66-beta, Q8WXI9”, the “listed as a hit” value in assay [16] is on record as “yes”.
Turning to “Methylcrotonoyl-CoA carboxylase subunit alpha, mitochondrial, Q96RQ3”, the “listed as a hit” value in assay [17] was “yes”.
As for “CD2 antigen cytoplasmic tail-binding protein 2, O95400”, the “listed as a hit” value in [18] was “yes”.
Take Protein lin-9 homolog, Q5TKA1: the “listed as a hit” value with Protein lin-54 homolog [19] is recorded as “yes”.
As to RNA-binding protein FUS, P35637, the “listed as a hit” value in the assay with RNA-binding protein EWS is given as “yes”.
For the substance Scaffold attachment factor B2, Q14151, the “listed as a hit” value in assay [20] is on record as “yes”.
Regarding “Serine/arginine-rich splicing factor 3, P84103”, the “listed as a hit” value in [21] was “yes”.
In the case of “Spindlin interactor and repressor of chromatin-binding protein, Q9BUA3”, the “listed as a hit” value with Spindlin-1 was “yes”.
For THO complex subunit 5, Q13769, the “listed as a hit” value in the assay with THO complex subunit 2 and with THO complex subunit 7 was “yes” each time.
Turning to Prelamin-A/C, P02545, the “listed as a hit” value in assay [22] is recorded as “yes”.
With “Transcription initiation factor TFIID subunit 5, Q15542”, the “listed as a hit” value in assay [23] and in assay [24] was “yes” each time.
With “Transcription initiation factor TFIID subunit 6, P49848”, the “listed as a hit” value in [24] is “yes”.
Take “ATP-dependent chromatin remodeler CHD4, Q14839”: the “listed as a hit” value in [12] is reported as “yes”.
For “Trifunctional enzyme subunit alpha, mitochondrial, P40939”, the “listed as a hit” value in [25] is listed as “yes”.

These data come from PMC10954555.
